Data published in PubChem BioAssay (Tox21).
Results filed as inconclusive are left out. Activity calls are given as the source filed them. Calls come from the whole dose curve; as a rule, active = well fitted cell-killing curve with a large enough effect in the repeat runs; inconclusive = weak or mixed curves, or effect the other way; inactive = flat fitted curve, though single readings scatter.

test: qHTS RealTime-Glo MT Cell Viability Assay in HEK293 cells - 40 hour (AID 1224874); conditions: RealTime-Glo luminescence; max response: active compounds read low; note: nearly all actives have a fitted effect of over 50% in size
Procedure, shortened: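 Real-time viability in HEK293: signal arises when living cells convert a prosubstrate for NanoLuc in the medium, so luminescence tracks viable cell number. Compound (23 nL, DMSO) added 5 h post-seeding; kinetic reads at 0–40 h, 37 C.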
% is set by controls: 0 for no effect and ±100 for the full control effect; potency is the fitted concentration of half-maximal effect.

| Structure (SMILES) | max response | Potency |
| --- | --- | --- |
| O=C1[C@@H]2[C@H]3CC[C@H](C3)[C@@H]2C(=O)N1CCCCN1CCN(c2ncccn2)CC1 | -0.051% (inactive) |  |
| Cc1ccc2c(c1)CCCN2 | 1.39% (inactive) |  |
| O=C(NC(Cc1cc(=O)[nH]c2ccccc12)C(=O)O)c1ccc(Cl)cc1 (stereo not given) | 3.38% (inactive) |  |
| CC(C)(C)C1(CCc2ccc(Cl)cc2)CO1 (stereo not given) | -16.7% (inactive) |  |
| CC(C)(O)CCc1ccccc1 | -8.47% (inactive) |  |
| Cc1ccc(N(CCO)CCO)cc1 | 0.166% (inactive) |  |
| CSCC[C@H](NC(=O)[C@H](Cc1c[nH]c2ccccc12)NC(=O)CCNC(=O)OC(C)(C)C)C(=O)N[C@@H](CC(=O)O)C(=O)N[C@@H](Cc1ccccc1)C(N)=O | 3.31% (inactive) |  |
| O=CNNC=O | 10.2% (inactive) |  |
| O=C(O)CO | 8.33% (inactive) |  |
| CCOc1ncc(F)c(=O)[nH]1 | -0.726% (inactive) |  |
| O=C(O)CNC(=O)c1ccccc1I | 6.48% (inactive) |  |
| Cc1cc(CCC(=O)OCCOCCOCCOC(=O)CCc2cc(C)c(O)c(C(C)(C)C)c2)cc(C(C)(C)C)c1O | 6.66% (inactive) |  |
| COc1cc(C(C)=O)ccc1OCCCN1CCC(c2noc3cc(F)ccc23)CC1 |  | 10.7 µM (active) |
| Nc1ccn([C@H]2CS[C@@H](CO)O2)c(=O)n1 | -7.77% (inactive) |  |
| CC(C)(C(=O)c1cccnc1)c1cccnc1 | 6.53% (inactive) |  |
| C[C@@H]1C[C@H]2[C@@H]3CCC4=CC(=O)C=C[C@]4(C)[C@@]3(F)[C@@H](O)C[C@]2(C)[C@@]1(O)C(=O)COP(=O)(O)O | -21.2% (inactive) |  |
| Cc1ccc(S(=O)(=O)NC(=O)NC2CCCCC2)cc1 | 4.44% (inactive) |  |
| O=S(=O)(O)CO | 4.46% (inactive) |  |

| Structure (SMILES) | max response | Potency |
| --- | --- | --- |
| FC(F)(F)C(F)(F)C(F)(F)C(F)(F)CCI | -4.67% (inactive) |  |
| CCCCCCOC(=O)CCCCC | 0.369% (inactive) |  |
| O=C(O)CCC(=O)c1ccc(-c2ccccc2)cc1 | 0.573% (inactive) |  |
| CCC(CO)(CO)CO | 5.95% (inactive) |  |
| C=CCOC(=O)COCCC(C)C | -1.87% (inactive) |  |
| CCOC(=O)C(C)O (stereo not given) | 15.3% (inactive) |  |
| CCCCCCCC/C=C/C(=O)O | 8.87% (inactive) |  |
| CCCCCCC(CO)CCCC (stereo not given) | 4.35% (inactive) |  |
| Nc1nc(-c2ccc([N+](=O)[O-])cc2)cs1 | -14.1% (inactive) |  |
| COC(OC)OC | 11.5% (inactive) |  |
| O=c1[nH]c2cc(C(F)(F)F)c(N3CCOCC3)cc2n(CP(=O)(O)O)c1=O | 8.28% (inactive) |  |
| CCCCCCCCCCCCCCN(C)C | -29.2% (inactive) |  |
| CCCCCCCCCCCCCCCC(=O)OCC | 0.513% (inactive) |  |
| COc1ccc(CCN(C)CCCN2CCc3cc(OC)c(OC)cc3CC2=O)cc1OC | 9.42% (inactive) |  |
| CCCCC[C@H](O)/C=C/[C@H]1[C@H](O)CC(=O)[C@@H]1C/C=C\CCCC(=O)O | 19.7% (inactive) |  |
| NC(=O)CCCCC(N)=O | 1.27% (inactive) |  |
| CCCCCCCCCCCCCOC(=O)CCSCCC(=O)OCCCCCCCCCCCCC | -0.06% (inactive) |  |
